Measured values from PubChem BioAssay (NCATS).
Records with an inconclusive call do not appear. Active and inactive are the calls of the source. Unless noted, calls follow the shape of the dose curve; as a rule, active = well fitted curve in either direction with a large enough effect (not every such curve was filed as active); inconclusive = small, poorly fitted or top-dose-only effect, or another doubt; inactive = flat fitted curve, though single readings scatter.

How the values were obtained:
[1] = AP1 Signaling Pathway (AID 357); conditions: ME-180 AP-1-bla reporter, EGF-induced, beta-lactamase ratio, 5 h; at 17.2 µM (top of the series) unless noted;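 also: ME-180 reporter cells stimulated with EGF at its EC50 level; % is scaled to controls: 0 for no effect and ±100 for the full control effect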
Outline: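 Read-out was the 460nm/530nm emission ratio (excitation 405nm) after CCF4 loading for 2.5 hours at room temperature. Cells carried an AP-1-driven beta-lactamase reporter, were stimulated with EC50 EGF plus compound for 5 hours, and AC50 values came from titrations.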

[2] = NFAT Signaling Pathway (AID 444); conditions: Jurkat NFAT-bla M1, carbachol, beta-lactamase ratio, 5 h; at 17.2 µM (top of the series) unless noted;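 also: carbachol stimulus at about its EC50 of 1 µM final; % is scaled to controls: 0 for no effect and ±100 for the full control effect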
Outline: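 Jurkat cells with NFAT-driven β-lactamase reporter and co-expressed M1 receptor, stimulated with carbachol (final 1 uM, ~EC50), compound titration, 5 h at 37 °C. CCF4 loaded 1 h at RT; 460/530 nm ratio gave %activity and AC50.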

[3] = Stat Signaling Pathway (AID 446); conditions: ME-180 (cervical carcinoma) SIE beta-lactamase reporter, IL-6 stimulated, 5 h; at 17.2 µM (top of the series) unless noted;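 also: ME-180 cervical cancer cells given 40 pM IL-6 alongside compound; SIE-controlled beta-lactamase reporter measured as 460/530 nm FRET emission ratio; % is scaled to controls: 0 for no effect and ±100 for the full control effect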
Outline: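 Normalization used AC90 stimulation (300 pM IL-6) and AC90 inhibition (125 nM pan-JAK inhibitor at 40 pM IL-6). The underlying signal is SIE-driven beta-lactamase in ME-180 cells after 5 h IL-6 exposure with compound.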

[4] = target: Glucocorticoid receptor (Homo sapiens) (UniProt P04150); assay: GR-GFP Redistribution (AID 450;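 active = compounds whose dose series gives a full or clear partial fitted curve of increased nuclear translocation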; also: potency is read from the fitted curve at half-maximal effect)
Sequence of Glucocorticoid receptor (Homo sapiens) (P04150 whole entry, looked up, the tested form may be a part): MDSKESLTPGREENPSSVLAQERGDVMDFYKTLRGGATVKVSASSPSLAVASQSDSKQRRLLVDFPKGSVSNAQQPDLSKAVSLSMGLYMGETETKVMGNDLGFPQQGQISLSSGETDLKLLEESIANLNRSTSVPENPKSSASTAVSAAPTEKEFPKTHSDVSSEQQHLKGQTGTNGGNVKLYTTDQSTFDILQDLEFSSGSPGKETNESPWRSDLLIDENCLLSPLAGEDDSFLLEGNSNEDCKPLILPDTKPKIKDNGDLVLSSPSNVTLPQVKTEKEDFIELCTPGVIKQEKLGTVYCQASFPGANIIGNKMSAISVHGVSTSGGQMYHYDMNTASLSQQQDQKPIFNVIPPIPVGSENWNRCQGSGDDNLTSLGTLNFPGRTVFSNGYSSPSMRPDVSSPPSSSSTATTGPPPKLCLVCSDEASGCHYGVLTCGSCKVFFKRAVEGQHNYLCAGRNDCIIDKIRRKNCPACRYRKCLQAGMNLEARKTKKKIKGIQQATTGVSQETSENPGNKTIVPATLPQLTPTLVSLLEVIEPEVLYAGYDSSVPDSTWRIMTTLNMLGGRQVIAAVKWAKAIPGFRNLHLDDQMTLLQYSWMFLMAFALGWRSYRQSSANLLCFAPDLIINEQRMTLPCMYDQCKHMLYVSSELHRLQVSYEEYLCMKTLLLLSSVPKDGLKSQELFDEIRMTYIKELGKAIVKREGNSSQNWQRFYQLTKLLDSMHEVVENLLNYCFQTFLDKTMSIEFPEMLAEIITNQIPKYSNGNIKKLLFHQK

[5] = target: Cytochrome P450 1A2 (Homo sapiens) (UniProt P05177); assay: p450-cyp1a2 (AID 410; calls by dose curve;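 also: -100% = full effect of reference inhibitor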)
Sequence of Cytochrome P450 1A2 (Homo sapiens) (P05177 whole entry, looked up): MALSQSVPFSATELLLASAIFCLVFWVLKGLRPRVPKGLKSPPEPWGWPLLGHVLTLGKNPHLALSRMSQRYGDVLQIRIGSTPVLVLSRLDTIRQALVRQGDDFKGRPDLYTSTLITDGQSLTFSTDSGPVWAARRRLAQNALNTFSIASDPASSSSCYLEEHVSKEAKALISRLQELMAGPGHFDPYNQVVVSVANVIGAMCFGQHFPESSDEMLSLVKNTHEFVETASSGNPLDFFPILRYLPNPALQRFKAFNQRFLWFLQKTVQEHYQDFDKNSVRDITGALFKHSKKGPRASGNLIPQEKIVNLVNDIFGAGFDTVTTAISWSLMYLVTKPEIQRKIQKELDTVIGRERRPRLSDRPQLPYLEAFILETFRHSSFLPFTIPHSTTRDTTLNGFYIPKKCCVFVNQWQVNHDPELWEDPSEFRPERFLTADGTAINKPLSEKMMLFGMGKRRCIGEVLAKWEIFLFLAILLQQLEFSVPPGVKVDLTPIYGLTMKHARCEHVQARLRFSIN
Outline: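 O-Demethylation of luciferin 6' methyl ether by human CYP1A2 is monitored as luciferase luminescence. Substrate sits at Km (100uM); enzyme is 20nM. Values are scaled to 57 uM furafylline as maximal inhibition.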

[6] = target: Glucocorticoid receptor (Homo sapiens) (UniProt P04150); assay: GR-EFC Redistribution (AID 451; calls by dose curve; also: potency is read from the fitted curve at half-maximal effect); conditions: CHO-K1 GR-EFC translocation, beta-gal luminescence, 2 h
Outline: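 CHO-K1 cells expressing nuclear EA and GR-ED fragments of b-gal; compounds titrated up to 46 uM final, 2 h at 37 C. GR nuclear translocation read as complemented b-gal luminescence after 1 h RT detection.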

[7] = target: Mitogen-activated protein kinase 10 (Mus musculus) (UniProt Q61831); assay: JNK3 AlphaScreen Assay (AID 530);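 also: kinase came from lysate of stimulated human HepG2 cells; signal reports phosphorylation of biotinylated GST-cJun 1-79 at Ser73 with 10 µM ATP; % is scaled to controls: 0 for no effect and ±100 for the full control effect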
Outline: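 Activity was read by AlphaScreen after JNK3-containing HepG2 lysate (cytokine pre-activated) phosphorylated biotinylated GST-cJun with 10 uM ATP at room temperature. Phospho-Ser73 cJun antibody with Protein-A acceptor beads provided detection.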

[8] = target: 3',5'-cyclic-AMP phosphodiesterase 4B (Homo sapiens) (UniProt Q07343); assay: qHTS Assay for Inhibitors of PDE-IV (AID 607; active = well fitted activation curve with a large enough effect in the main read-out, with a control signal flat, not every such curve was filed as active; also: % of control where 0% means no effect)
Sequence of 3',5'-cyclic-AMP phosphodiesterase 4B (Homo sapiens) (Q07343 whole entry, looked up): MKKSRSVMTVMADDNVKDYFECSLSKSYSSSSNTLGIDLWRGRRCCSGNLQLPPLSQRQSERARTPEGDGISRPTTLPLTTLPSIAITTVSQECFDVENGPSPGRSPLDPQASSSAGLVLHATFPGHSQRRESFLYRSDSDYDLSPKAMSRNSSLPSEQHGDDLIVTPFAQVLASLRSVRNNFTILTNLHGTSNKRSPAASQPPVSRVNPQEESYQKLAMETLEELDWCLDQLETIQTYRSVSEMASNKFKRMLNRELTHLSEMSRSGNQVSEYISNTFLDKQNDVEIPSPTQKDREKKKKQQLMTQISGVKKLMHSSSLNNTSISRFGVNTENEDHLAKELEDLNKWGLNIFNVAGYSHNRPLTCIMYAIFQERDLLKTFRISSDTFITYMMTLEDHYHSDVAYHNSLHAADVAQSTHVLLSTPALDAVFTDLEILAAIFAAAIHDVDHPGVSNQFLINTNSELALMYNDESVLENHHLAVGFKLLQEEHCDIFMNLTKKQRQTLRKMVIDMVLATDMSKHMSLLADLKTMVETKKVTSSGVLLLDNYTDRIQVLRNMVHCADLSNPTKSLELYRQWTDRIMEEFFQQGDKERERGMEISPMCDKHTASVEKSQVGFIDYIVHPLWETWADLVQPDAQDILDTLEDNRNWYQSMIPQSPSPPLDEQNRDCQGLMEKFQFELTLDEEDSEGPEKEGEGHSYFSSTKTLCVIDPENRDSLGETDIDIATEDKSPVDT
Outline: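 HEK293 ACTOne cells with CNG channel (1000/well), endogenous PDE4; membrane potential dye, compounds up to 22.9 uM final. Fluorescence Ex 535/Em 590; RO 20-1724 (100 uM final) as reference.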

[9] = qHTS Assay for Identification of Small Molecule Agonists for Thrombopoietin (TPO) Signaling Pathway (AID 917; active = well fitted curve in the direction sought with a large enough effect; an effect the other way counts as inactive or inconclusive; also: % is scaled to controls: 0 for no effect and ±100 for the full control effect)
Outline: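 Human TPO receptor–transfected Ba/F3 cells (murine, IL-3-dependent) in IL-3-deficient medium; compounds plus TPO at EC50, 26 pM final; 24 hrs, 37 C; GpIIb-luciferase luminescence after 10 min RT detection.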

[10] = target: Pyruvate kinase (Leishmania mexicana) (UniProt Q27686); assay: qHTS Validation Assay for Inhibitors of Leishmania Mexicana Pyruvate Kinase (AID 945; active = well fitted curve in the direction sought with a large enough effect; an effect the other way counts as inactive or inconclusive;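 also: 0% = DMSO only neutral control wells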)
Sequence of Pyruvate kinase (Leishmania mexicana) (Q27686 2-499 E452W): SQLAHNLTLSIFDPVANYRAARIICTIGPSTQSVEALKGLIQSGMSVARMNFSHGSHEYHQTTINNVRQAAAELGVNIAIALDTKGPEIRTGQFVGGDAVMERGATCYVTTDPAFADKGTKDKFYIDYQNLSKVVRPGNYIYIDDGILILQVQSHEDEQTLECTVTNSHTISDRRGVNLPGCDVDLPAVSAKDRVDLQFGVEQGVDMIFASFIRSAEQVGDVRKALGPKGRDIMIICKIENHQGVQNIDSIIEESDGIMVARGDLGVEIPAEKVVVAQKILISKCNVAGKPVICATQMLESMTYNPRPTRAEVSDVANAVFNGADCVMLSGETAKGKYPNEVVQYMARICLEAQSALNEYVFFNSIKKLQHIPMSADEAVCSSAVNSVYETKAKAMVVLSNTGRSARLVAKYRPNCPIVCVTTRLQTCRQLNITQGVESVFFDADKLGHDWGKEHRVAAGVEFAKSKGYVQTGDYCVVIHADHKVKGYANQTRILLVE
Outline: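 Luminescent ATP detection (PKLight) after a 1 h room-temperature reaction of 0.2 nM LmPYK E451W mutant with 0.5 mM PEP and 0.1 mM ADP at pH 7.2. Activity is normalized to DMSO-only control wells.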

[11] = target: Pyruvate kinase PKM (Homo sapiens) (UniProt P14618); assay: qHTS Assay for Activators of Human Muscle Pyruvate Kinase (AID 954; active = well fitted curve in the direction sought with a large enough effect, not every such curve was filed as active;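 also: 0% = uninhibited enzyme and -100% = no enzyme or full thiadiazolimine inhibition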)
Sequence of Pyruvate kinase PKM (Homo sapiens) (P14618 whole entry, looked up): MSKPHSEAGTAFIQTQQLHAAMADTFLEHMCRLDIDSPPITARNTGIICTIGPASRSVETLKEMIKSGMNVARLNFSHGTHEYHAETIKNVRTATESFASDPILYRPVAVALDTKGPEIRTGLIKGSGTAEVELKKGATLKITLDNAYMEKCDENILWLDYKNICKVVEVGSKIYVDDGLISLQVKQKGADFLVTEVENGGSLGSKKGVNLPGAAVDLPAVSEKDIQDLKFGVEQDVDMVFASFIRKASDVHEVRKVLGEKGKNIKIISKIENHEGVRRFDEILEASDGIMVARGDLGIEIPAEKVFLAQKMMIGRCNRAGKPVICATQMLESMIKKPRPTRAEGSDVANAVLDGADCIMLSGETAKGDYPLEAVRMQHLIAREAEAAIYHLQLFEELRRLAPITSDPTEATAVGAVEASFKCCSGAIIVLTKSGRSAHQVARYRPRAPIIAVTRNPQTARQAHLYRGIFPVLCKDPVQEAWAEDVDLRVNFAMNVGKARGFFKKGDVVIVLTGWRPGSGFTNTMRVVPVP
Outline: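 Compound pinned into substrate mix (0.5 mM PEP, 0.1 mM ADP), then 0.1 nM PKM2 added; 1 h, RT. Stop/detection luciferase reagent added, luminescence read. Normalized to no-inhibition and no-enzyme or reference-inhibitor controls.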

[12] = target: Alpha-galactosidase A (Homo sapiens) (UniProt P06280); assay: Counterscreen for Glucocerebrosidase Inhibitors: qHTS Assay for Human alpha-Galactosidase at pH 4.5 (AID 992; active = well fitted curve in the direction sought with a large enough effect; an effect the other way counts as inactive or inconclusive; also: 0% is about no effect)
Sequence of Alpha-galactosidase A (Homo sapiens) (P06280 whole entry, looked up): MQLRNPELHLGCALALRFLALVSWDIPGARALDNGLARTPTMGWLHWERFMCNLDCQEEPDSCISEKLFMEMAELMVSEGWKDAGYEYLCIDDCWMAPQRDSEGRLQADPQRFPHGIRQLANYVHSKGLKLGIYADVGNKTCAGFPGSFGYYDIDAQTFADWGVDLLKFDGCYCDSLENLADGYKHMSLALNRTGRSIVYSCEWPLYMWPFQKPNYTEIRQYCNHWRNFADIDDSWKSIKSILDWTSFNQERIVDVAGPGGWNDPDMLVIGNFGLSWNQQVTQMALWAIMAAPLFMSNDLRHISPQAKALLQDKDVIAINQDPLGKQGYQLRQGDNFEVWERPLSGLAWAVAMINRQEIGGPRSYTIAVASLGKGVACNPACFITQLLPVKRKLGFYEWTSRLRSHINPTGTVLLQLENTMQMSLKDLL
Outline: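 Steps: enzyme (2 nM final), then compound across 0.7 nM to 77 uM, then 80 uM fluorogenic galactopyranoside substrate; incubate 20 min at room temperature; quench at pH 10; measure fluorescence at 365/440 nm.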

[13] = target: alpha-glucosidase (Oryza sativa, rice) (UniProt Q653V4); assay: Counterscreen for Glucocerebrosidase Inhibitors: qHTS Assay for Rice alpha-Glucosidase at pH 5.0 (AID 997; active = well fitted curve in the direction sought with a large enough effect; an effect the other way counts as inactive or inconclusive;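 also: 0% = full activity with enzyme and -100% = basal without enzyme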)
Outline: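 Endpoint fluorogenic assay at pH 5.0: compounds (0.7 nM to 77 uM) titrated against 4 nM rice enzyme and 400 uM 4-MU-alpha-glucoside for 20 min at room temperature; NaOH/glycine stop, read ex 365/em 440 nm, Hill-fitted AC50.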

CC1(C)NC(=O)N(CC(O)COc2cc3ccccc3cc2C(=O)N2CCCCC2)C1=O (stereo unspecified)
inactive: activity change, negative = inhibition [1] -6.63% | activity change, negative = inhibition [2] 8.86% | activity, negative = inhibition [3] -3.07% | Potency [4] > 20.6 µM

COc1ccccc1C(=O)NCC(=O)n1nc(C)cc1C
inactive: activity change, negative = inhibition [1] -3.59% | activity change, negative = inhibition [2] -5.21% | activity, negative = inhibition [3] 10.4% | Potency [4] > 20.6 µM

CO[C@H]1C[C@@H]2CC[C@@H](C)[C@@](O)(O2)C(=O)C(=O)N2CCCC[C@H]2C(=O)O[C@H]([C@H](C)C[C@@H]2CC[C@@H](O)[C@H](OC)C2)CC(=O)[C@H](C)C=C(C)[C@@H](O)[C@@H](OC)C(=O)[C@H](C)C[C@H](C)C=CC=CC=C1C
inactive: activity change, negative = inhibition [1] 6.13% | activity change, negative = inhibition [2] 24.7% | activity, negative = inhibition [3] -28.8%

CCOC(=O)CSc1nc2sc3c(c2c(=O)[nH]1)CC(C)(C)OC3
inactive: activity change, negative = inhibition [1] 6.27% | activity change, negative = inhibition [2] 6.58% | activity, negative = inhibition [3] 4.32% | Potency [4] > 20.6 µM

COc1cc(N2CCCC2)c(OC)cc1/C=c1/sc2nc3ccccc3n2c1=O
inactive: activity change, negative = inhibition [1] -3.35% | activity change, negative = inhibition [2] -23% | activity, negative = inhibition [3] -0.381%

CCOc1ccccc1N1CCN(c2nc3ccccc3nc2C(C#N)C(=O)OC)CC1 (stereo unspecified)
active: activity change, negative = inhibition [2] -106%
inactive: activity change, negative = inhibition [1] -24.3% | activity, negative = inhibition [3] -16.5% | Potency [4] > 20.6 µM

Nc1nonc1OCCc1ccccc1
inactive: activity change, negative = inhibition [1] 2.66% | activity change, negative = inhibition [2] 3.18% | activity, negative = inhibition [3] -6.28%

COc1ccc(Nc2nc(Nc3ccc(OC)cc3)nc(-n3[nH]c(=O)c(C)c3C)n2)cc1
inactive: activity change, negative = inhibition [1] 22.4% | activity change, negative = inhibition [2] -1.75% | activity, negative = inhibition [3] 8.62% | Potency [4] > 20.6 µM

CCOC(=O)CC1=C(C(=O)OCC)C(c2ccc(OC)c(OC)c2)C(C#N)=C(N)O1 (stereo unspecified)
inactive: activity change, negative = inhibition [1] 1.15% | activity change, negative = inhibition [2] -21.5% | activity, negative = inhibition [3] 5.77%

CCCCCCCCCCCCCCCCCCNC(=O)OC[C@@H](COP(=O)([O-])OCC[n+]1ccsc1)OC
inactive: activity change, negative = inhibition [1] 1.14% [at 38 µM] | Potency [5] | activity, negative = inhibition [3] -15% [at 38 µM] | Potency [4] > 46 µM | Potency [6] > 46 µM | Potency [7] | Potency [8] | Potency [9] | Potency [10] | outcome [11] | outcome [12] | outcome [13]

CN1CCc2c(c3c(n2C)CCN(C)[C@@H]3c2cccnc2)[C@H]1c1cccnc1
inactive: activity change, negative = inhibition [1] 5.56% | activity change, negative = inhibition [2] 8.24% | activity, negative = inhibition [3] 9.53%

C=CCSc1nc(C)c(CC=C)c(=O)[nH]1
inactive: activity change, negative = inhibition [1] -0.627% | activity change, negative = inhibition [2] -22.4% | activity, negative = inhibition [3] 0.0275% | Potency [4] > 20.6 µM
